Seven molecules from PubChem BioAssay (EPA / NIEHS) can be followed below.

Read-out in assay [1]: Low-density lipoprotein receptor (LDLR), LDLR (gene 3949)
Kind of assay: BSK_CASM3C_LDLR: BioMAP Diversity Plus: CASM3C Assay for Low-density lipoprotein receptor (LDLR) Biomarker Activity (AID 2283045).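 Note: LDLR protein level on the cell surface quantified by ELISA.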 Conditions: primary human coronary artery smooth muscle cells; actives raise or lower the signal.

Read-out in assay [2]: Monocyte Chemoattractant Protein-1 (MCP1), CCL2 (gene 6347)
Kind of assay: BSK_CASM3C_MCP1: BioMAP Diversity Plus: CASM3C Assay for Monocyte Chemoattractant Protein-1 (MCP1) Biomarker Activity (AID 2283046).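 Note: MCP-1 level quantified by ELISA 24 h after dosing.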 The settings on record: primary human coronary artery smooth muscle cells; actives raise or lower the signal.

A short description of assay [3]: BSK_CASM3C_Proliferation: Cell Proliferation Assessment in the BioMAP Diversity Plus: CASM3C Assay (AID 2283047).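 Note: sulforhodamine B total protein stain as relative cell number at 560 nm; sub-confluent cells exposed 48 h before staining; fitted both ways against DMSO so gain or loss of cell number.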 The settings on record: primary human coronary artery smooth muscle cells.
Read-out in assay [4]: Monokine induced gamma interferon (MIG), CXCL9 (gene 4283)
Description: BSK_CASM3C_MIG: BioMAP Diversity Plus: CASM3C Assay for Monokine induced gamma interferon (MIG) Biomarker Activity (AID 2283048).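 Note: MIG protein level measured by ELISA.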 Conditions: primary human coronary artery smooth muscle cells; actives raise or lower the signal.

Read-out in assay [5]: serum amyloid A (SAA), SAA1 (gene 6288)
Description: BSK_CASM3C_SAA: BioMAP Diversity Plus: CASM3C Assay for serum amyloid A (SAA) Biomarker Activity (AID 2283049).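 Note: SAA protein level quantified by ELISA.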 Conditions: primary human coronary artery smooth muscle cells; actives raise or lower the signal.

The nature of assay [6]: BSK_CASM3C_SRB: Viability Assessment in the BioMAP Diversity Plus: CASM3C Assay (AID 2283050).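 Note: total protein by SRB staining as cytotoxicity measure in parallel cultures.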 The settings on record: primary human coronary artery smooth muscle cells.
Read-out in assay [7]: Thrombomodulin, THBD (gene 7056)
Description: BSK_CASM3C_Thrombomodulin: BioMAP Diversity Plus: CASM3C Assay for Thrombomodulin Biomarker Activity (AID 2283051).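 Note: thrombomodulin protein level measured by ELISA 24 h after dosing.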 The settings on record: primary human coronary artery smooth muscle cells; actives raise or lower the signal.

Read-out in assay [8]: Tissue Factor, F3 (gene 2152)
Kind of assay: BSK_CASM3C_TissueFactor: BioMAP Diversity Plus: CASM3C Assay for Tissue Factor Biomarker Activity (AID 2283052).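 Note: cell surface tissue factor protein level read by ELISA.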 Conditions: primary human coronary artery smooth muscle cells; actives raise or lower the signal.

Read-out in assay [9]: Interferon-gamma inducible Protein 10 (IP10), CXCL10 (gene 3627)
Description: BSK_hDFCGF_IP10: BioMAP Diversity Plus: hDFCGF Assay for Interferon-gamma inducible Protein 10 (IP10) Biomarker Activity (AID 2283053). Conditions: primary human foreskin fibroblasts; actives raise or lower the signal. In a few lines:
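Human foreskin fibroblast primary cells (hDFCGF system) were dosed with chemical and assayed at 24 h; IP-10 measured by ELISA. Activity fitted bidirectionally relative to DMSO negative control as baseline.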

Read-out in assay [10]: Urokinase-type plasminogen activator receptor (uPAR), PLAUR (gene 5329)
Description: BSK_CASM3C_uPAR: BioMAP Diversity Plus: CASM3C Assay for Urokinase-type plasminogen activator receptor (uPAR) Biomarker Activity (AID 2283054).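 Note: cell-surface uPAR protein level quantified by ELISA.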 The settings on record: primary human coronary artery smooth muscle cells; actives raise or lower the signal.

Read-out in assay [11]: Vascular cell adhesion molecule 1 (VCAM1), VCAM1 (gene 7412)
Description: BSK_CASM3C_VCAM1: BioMAP Diversity Plus: CASM3C Assay for Vascular cell adhesion molecule 1 (VCAM1) Biomarker Activity (AID 2283055).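 Note: VCAM-1 protein level quantified by ELISA on the cells.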 Conditions: primary human coronary artery smooth muscle cells; actives raise or lower the signal.

Read-out in assay [12]: Collagen III, COL3A1 (gene 1281)
Kind of assay: BSK_hDFCGF_CollagenIII: BioMAP Diversity Plus: hDFCGF Assay for Collagen III Biomarker Activity (AID 2283056). The settings on record: primary human foreskin fibroblasts; actives raise or lower the signal. In a few lines:
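Response relative to DMSO, fitted in both directions, reflects ELISA-measured collagen III in human primary skin fibroblasts 24 h after compound addition.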

Read-out in assay [13]: Epidermal growth factor receptor (EGFR), EGFR (gene 1956)
Description: BSK_hDFCGF_EGFR: BioMAP Diversity Plus: hDFCGF Assay for Epidermal growth factor receptor (EGFR) Biomarker Activity (AID 2283057). The settings on record: primary human foreskin fibroblasts; actives raise or lower the signal. In a few lines:
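Primary human foreskin fibroblasts were exposed to compound for 24 h, after which cell-surface EGFR was quantified by ELISA. Activity was fitted bidirectionally against the DMSO negative control as baseline.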

Read-out in assay [14]: Interleukin-8 (IL8), CXCL8 (gene 3576)
Kind of assay: BSK_hDFCGF_IL8: BioMAP Diversity Plus: hDFCGF Assay for Interleukin-8 (IL8) Biomarker Activity (AID 2283058). Conditions: primary human foreskin fibroblasts; actives raise or lower the signal. The essentials: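 Fibroblast monolayers (human foreskin, hDFCGF) received test chemical for 24 h before ELISA detection of IL-8; either increases or decreases relative to DMSO count as activity.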

The nature of assay [15]: BSK_hDFCGF_Proliferation: Cell Proliferation Assessment in the BioMAP Diversity Plus: hDFCGF Assay (AID 2283059).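 Note: curves fitted for both rise and fall of signal versus DMSO baseline.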 Conditions: primary human foreskin fibroblasts. In a few lines: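 Total protein read at 560 nm after 0.1% SRB staining of TCA-fixed human skin fibroblasts, […]. Activity is fitted in both directions relative to DMSO as baseline.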

Read-out in assay [16]: Macrophage colony-stimulating factor (MCSF), CSF1 (gene 1435)
Description: BSK_hDFCGF_MCSF: BioMAP Diversity Plus: hDFCGF Assay for Macrophage colony-stimulating factor (MCSF) Biomarker Activity (AID 2283060). Conditions: primary human foreskin fibroblasts; actives raise or lower the signal. In a few lines: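 fibroblasts (human foreskin, primary), 24 h post-dose; M-CSF by ELISA; bidirectional fit, DMSO = baseline.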

Assay [17] is described as follows: BSK_hDFCGF_SRB: Viability Assessment in the BioMAP Diversity Plus: hDFCGF Assay (AID 2283061).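 Note: cells exposed to compound for 24 h before the read.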 Conditions: primary human foreskin fibroblasts. In a few lines:
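SRB-based viability read on primary human skin fibroblasts at 24 h: TCA fixation, 0.1% dye, 560 nm. Gain or loss of signal is fitted against the DMSO negative control.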

Read-out in assay [18]: TIMP metallopeptidase inhibitor 1 (TIMP1), TIMP1 (gene 7076)
Description: BSK_hDFCGF_TIMP1: BioMAP Diversity Plus: hDFCGF Assay for TIMP metallopeptidase inhibitor 1 (TIMP1) Biomarker Activity (AID 2283062). Conditions: primary human foreskin fibroblasts; actives raise or lower the signal. In a few lines: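 Bidirectional curve fitting against DMSO baseline yielded this endpoint, based on ELISA detection of TIMP-1 in primary human foreskin fibroblasts exposed to compound for 24 h.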

Read-out in assay [19]: Monokine induced gamma interferon (MIG), CXCL9 (gene 4283)
Description: BSK_hDFCGF_MIG: BioMAP Diversity Plus: hDFCGF Assay for Monokine induced gamma interferon (MIG) Biomarker Activity (AID 2283063). The settings on record: primary human foreskin fibroblasts; actives raise or lower the signal. In a few lines: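 Endpoint derived by bidirectional fitting relative to DMSO; MIG quantified via ELISA in primary human foreskin fibroblasts harvested 24 h after dosing.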

Read-out in assay [20]: Matrix Metallopeptidase 1 (MMP1), MMP1 (gene 4312)
Description: BSK_hDFCGF_MMP1: BioMAP Diversity Plus: hDFCGF Assay for Matrix Metallopeptidase 1 (MMP1) Biomarker Activity (AID 2283064). The settings on record: primary human foreskin fibroblasts; actives raise or lower the signal. The essentials:
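hDFCGF primary fibroblasts (human foreskin); chemical added; 24 h; MMP1 by ELISA; bidirectional fit vs DMSO.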

Active and inactive are the calls of the source. Rule for the calls: active = hit-call score of the fitted dose curve at least 0.9, where 1 is the maximum; inactive = score below 0.9.

Turning to `C/C=C/C=C/C(=O)O`, the outcome in assay [1], in assay [2], in [3], in [4], in assay [5] and in assay [6] was inactive. Further, the outcome in assay [7], in [8], in assay [9], in assay [10], in assay [11] and in assay [12] was inactive. For the same molecule, the result in assay [13], in assay [14], in assay [15], in assay [16], in [17] and in [18] was inactive. The outcome in assay [19] and in assay [20] was inactive.

For the molecule `O=Cc1ccccc1C=O`, the outcome in assay [1], in [2], in assay [3], in assay [4], in assay [5] and in assay [6] was inactive. The result in [7], in assay [8], in assay [9], in assay [10], in [11] and in assay [12] was inactive. Moreover, the outcome in assay [13], in [14], in assay [15], in assay [16], in assay [17] and in [18] was inactive. Besides, the result in assay [19] and in assay [20] was inactive.

In the case of `CS(=O)(=O)c1ccc([C@@H](C[C@H]2CCC(=O)C2)C(=O)Nc2cnccn2)cc1Cl`, the outcome in [1], in [2], in assay [3], in [4], in assay [5] and in assay [6] was inactive. Besides, the outcome in [7], in [8], in assay [9], in assay [10], in assay [11] and in assay [12] was inactive. In addition, the outcome in assay [13], in [14], in [15], in assay [16], in assay [17] and in assay [18] was inactive. For the same molecule, the result in assay [19] and in assay [20] was inactive.

With `C=CCCCCCCCCCCCC`, the outcome in assay [1], in [2], in [3], in assay [4], in [5] and in assay [6] was inactive. Moreover, the outcome in assay [7], in assay [8], in assay [9], in [10], in assay [11] and in assay [12] was inactive. Also, the result in assay [13], in assay [14], in assay [15], in assay [16], in assay [17] and in assay [18] was inactive. For the same molecule, the outcome in assay [19] and in [20] was inactive.

`CN(C)CCCN(C)CCCN(C)C`: the outcome in [1], in assay [2], in assay [3], in assay [4], in assay [5] and in assay [6] was inactive. Also, the outcome in assay [7], in assay [8], in [9], in assay [10], in assay [11] and in assay [12] was inactive. Besides, the result in assay [13], in [14], in [15], in [16], in assay [17] and in [18] was inactive. Moreover, the outcome in assay [19] and in assay [20] was inactive.

With `CCC(C)N(C)C(=O)c1cc2ccccc2c(-c2ccccc2Cl)n1` (stereo not given), the outcome in [1], in assay [2], in assay [3], in assay [4], in assay [5] and in [6] was inactive. The outcome in [7], in assay [8], in assay [9], in [10], in [11] and in assay [12] was inactive. Further, the outcome in [13], in assay [14], in [15], in assay [16], in assay [17] and in assay [18] was inactive. The outcome in [19] and in assay [20] was inactive.

On to `Nc1nc(=S)c2[nH]cnc2[nH]1`, for which the concentration at half-maximal activity (AC50) in assay [1] is 3.72 µM (active); in assay [3], 4.67 µM (active); in assay [12], 26.1 µM (active); in assay [15], 14 µM (active); in assay [20], 24.8 µM (active). For the same molecule, the outcome in assay [2], in [4], in [5], in assay [6], in [7] and in [8] was inactive. In addition, the result in [9], in [10], in assay [11], in assay [13], in [14] and in assay [16] was inactive. Moreover, the outcome in assay [17], in assay [18] and in assay [19] was inactive.

As a reminder, the AC50 is the midpoint of the concentration-response curve, whichever way the signal moves.
